Values joined by “and” are separate entries in the source; they are usually repeats but may differ in a detail not shown here. Identical values can stand only once. In all, about 5,500 compounds went through this assay and about 2,000 (36%) were called active. Inconclusive results (about 18%) are left out. No stated cut-off is given here; in the data, active means normalized growth mostly below about 0.91 (no sharp cut-off); inconclusive means no clear call, values can overlap the other calls; inactive means mostly above about 0.92. The list shows a part of the results.
Assay: chemical genetic growth profiling, strain panel (AID 1159580);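 further: tested at 20 µM; growth read once vehicle control cultures reached saturation at 30 °C; 1 = growth at the plate median or of vehicle wells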
Settings: growth OD

Measured: normalized growth

COc1ccc2c(C)cc(=O)oc2c1
inactive: S. cerevisiae deletion strains, locus YAL013W, strain DEP1, stronger effect = lower value 1.02 | S. cerevisiae deletion strains, locus YAL021C, strain ccr4, stronger effect = lower value 0.979 | S. cerevisiae deletion strains, locus YAL026C, strain drs2, stronger effect = lower value 0.989 | S. cerevisiae deletion strains, locus YAL030W, strain snc1, stronger effect = lower value 1.02 | S. cerevisiae deletion strains, locus YBL061C, strain skt5, stronger effect = lower value 0.993 | S. cerevisiae deletion strains, locus YBR009C, strain hhf1, stronger effect = lower value 1.01 | S. cerevisiae deletion strains, locus YBR021W, strain FUR4, stronger effect = lower value 0.976 | S. cerevisiae deletion strains, locus YBR023C, strain chs3, stronger effect = lower value 0.989 | S. cerevisiae deletion strains, locus YBR171W, strain sec66, stronger effect = lower value 0.985 | S. cerevisiae deletion strains, locus YBR229C, strain ROT2, stronger effect = lower value 1.01 | S. cerevisiae deletion strains, locus YBR231C, strain swc5, stronger effect = lower value 0.987 | S. cerevisiae deletion strains, locus YBR279W, strain paf1, stronger effect = lower value 0.995 | S. cerevisiae deletion strains, locus YCL011C, strain gbp2, stronger effect = lower value 0.999 | S. cerevisiae deletion strains, locus YCL016C, strain dcc1, stronger effect = lower value 0.997 | S. cerevisiae deletion strains, locus YCL029C, strain bik1, stronger effect = lower value 1.03 | S. cerevisiae deletion strains, locus YCL061C, strain MRC1, stronger effect = lower value 0.995 | S. cerevisiae deletion strains, locus YCL069W, strain vba3, stronger effect = lower value 0.964 | S. cerevisiae deletion strains, locus YCR088W, strain abp1, stronger effect = lower value 0.979 | S. cerevisiae deletion strains, locus YDL005C, strain med2, stronger effect = lower value 0.974 | S. cerevisiae deletion strains, locus YDL035C, strain GPR1, stronger effect = lower value 1.02 | S. cerevisiae deletion strains, locus YDL040C, strain nat1, stronger effect = lower value 0.99 | S. cerevisiae deletion strains, locus YDL074C, strain BRE1, stronger effect = lower value 0.995 | S. cerevisiae deletion strains, locus YDL101C, strain DUN1, stronger effect = lower value 1.02 | S. cerevisiae deletion strains, locus YDL134C, strain PPH21, stronger effect = lower value 0.992 | S. cerevisiae deletion strains, locus YDL185W, strain tfp1, stronger effect = lower value 1.04 | S. cerevisiae deletion strains, locus YDL192W, strain arf1, stronger effect = lower value 1.02 | S. cerevisiae deletion strains, locus YDR001C, strain nth1, stronger effect = lower value 0.981 | S. cerevisiae deletion strains, locus YDR069C, strain doa4, stronger effect = lower value 1 | S. cerevisiae deletion strains, locus YDR101C, strain arx1, stronger effect = lower value 1.01 | S. cerevisiae deletion strains, locus YDR137W, strain rgp1, stronger effect = lower value 0.979 | S. cerevisiae deletion strains, locus YDR159W, strain sac3, stronger effect = lower value 0.995 | S. cerevisiae deletion strains, locus YDR162C, strain NBP2, stronger effect = lower value 1.03 | S. cerevisiae deletion strains, locus YDR195W, strain ref2 1.04 | S. cerevisiae deletion strains, locus YDR297W, strain sur2, stronger effect = lower value 1.01 | S. cerevisiae deletion strains, locus YDR318W, strain mcm21, stronger effect = lower value 1.02 | S. cerevisiae deletion strains, locus YDR334W, strain swr1, stronger effect = lower value 0.956 | S. cerevisiae deletion strains, locus YDR335W, strain msn5, stronger effect = lower value 0.981 | S. cerevisiae deletion strains, locus YDR388W, stronger effect = lower value 1.01 | S. cerevisiae deletion strains, locus YDR392W, strain spt3, stronger effect = lower value 0.978 | S. cerevisiae deletion strains, locus YDR502C, strain sam2, stronger effect = lower value 1.03 | S. cerevisiae deletion strains, locus YEL003W, strain gim4, stronger effect = lower value 0.982 | S. cerevisiae deletion strains, locus YEL037C, strain rad23, stronger effect = lower value 0.973 | S. cerevisiae deletion strains, locus YEL061C, strain CIN8 (second series), stronger effect = lower value 0.975 | S. cerevisiae deletion strains, locus YER015W, strain faa2, stronger effect = lower value 1 | S. cerevisiae deletion strains, locus YER016W, strain bim1, stronger effect = lower value 0.998 | S. cerevisiae deletion strains, locus YER110C, stronger effect = lower value 1.02 | S. cerevisiae deletion strains, locus YER111C, strain swi4, stronger effect = lower value 0.992 | S. cerevisiae deletion strains, locus YER155C, strain BEM2 (second series), stronger effect = lower value 0.976 | S. cerevisiae deletion strains, locus YER155C, strain BEM2, stronger effect = lower value 1.01 | S. cerevisiae deletion strains, locus YER167W, strain BCK2, stronger effect = lower value 1 | S. cerevisiae deletion strains, locus YFR010W, strain ubp6, stronger effect = lower value 0.966 | S. cerevisiae deletion strains, locus YGL078C, strain dbp3, stronger effect = lower value 1.03 | S. cerevisiae deletion strains, locus YGL086W, strain mad1, stronger effect = lower value 1 | S. cerevisiae deletion strains, locus YGL167C, strain pmr1, stronger effect = lower value 0.983 | S. cerevisiae deletion strains, locus YGL173C, strain kem1, stronger effect = lower value 0.983 | S. cerevisiae deletion strains, locus YGL227W, strain vid30, stronger effect = lower value 0.993 | S. cerevisiae deletion strains, locus YGL240W, strain doc1, stronger effect = lower value 0.99 | S. cerevisiae deletion strains, locus YGL248W, strain PDE1, stronger effect = lower value 1.02 | S. cerevisiae deletion strains, locus YGL253W, strain hxk2, stronger effect = lower value 0.994 | S. cerevisiae deletion strains, locus YGR078C, strain PAC10, stronger effect = lower value 1.01 | S. cerevisiae deletion strains, locus YGR135W, strain pre9, stronger effect = lower value 1.01 | S. cerevisiae deletion strains, locus YGR252W, strain gcn5, stronger effect = lower value 0.981 | S. cerevisiae deletion strains, locus YHR013C, strain ard1, stronger effect = lower value 0.956 | S. cerevisiae deletion strains, locus YHR027C, strain rpn1, stronger effect = lower value 1 | S. cerevisiae deletion strains, locus YHR030C, strain SLT2, stronger effect = lower value 1 and 0.963 | S. cerevisiae deletion strains, locus YHR079C, strain IRE1 (second series), stronger effect = lower value 1.02 | S. cerevisiae deletion strains, locus YHR079C, strain IRE1, stronger effect = lower value 0.98 | S. cerevisiae deletion strains, locus YHR094C, strain hxt1, stronger effect = lower value 1.03 | S. cerevisiae deletion strains, locus YHR129C, strain ARP1, stronger effect = lower value 1.01 | S. cerevisiae deletion strains, locus YHR142W, strain chs7, stronger effect = lower value 0.97 | S. cerevisiae deletion strains, locus YHR200W, strain rpn10, stronger effect = lower value 1.01 | S. cerevisiae deletion strains, locus YIL066C, strain RNR3, stronger effect = lower value 1.01 | S. cerevisiae deletion strains, locus YIL073C, strain SPO22, stronger effect = lower value 1.06 | S. cerevisiae deletion strains, locus YIL125W, strain kgd1, stronger effect = lower value 1.04 | S. cerevisiae deletion strains, locus YIR030C, strain dcg1, stronger effect = lower value 1.03 | S. cerevisiae deletion strains, locus YJL092W, strain hpr5, stronger effect = lower value 0.999 | S. cerevisiae deletion strains, locus YJL095W, strain BCK1 (second series), stronger effect = lower value 0.99 | S. cerevisiae deletion strains, locus YJL095W, strain BCK1, stronger effect = lower value 1.02 and 0.987 | S. cerevisiae deletion strains, locus YJL115W, strain asf1, stronger effect = lower value 0.976 | S. cerevisiae deletion strains, locus YJL129C, strain trk1, stronger effect = lower value 1.01 | S. cerevisiae deletion strains, locus YJL134W, strain LCB3, stronger effect = lower value 1 | S. cerevisiae deletion strains, locus YJL154C, strain vps35, stronger effect = lower value 0.97 | S. cerevisiae deletion strains, locus YJL164C, strain tpk1, stronger effect = lower value 0.983 | S. cerevisiae deletion strains, locus YJL166W, strain qcr8, stronger effect = lower value 0.968 | S. cerevisiae deletion strains, locus YJL168C, strain set2, stronger effect = lower value 1.03 | S. cerevisiae deletion strains, locus YJL187C, strain SWE1 (second series), stronger effect = lower value 1.02 | S. cerevisiae deletion strains, locus YJL187C, strain SWE1, stronger effect = lower value 0.997 | S. cerevisiae deletion strains, locus YJR066W, strain TOR1, stronger effect = lower value 0.933 | S. cerevisiae deletion strains, locus YKL009W, strain mrt4, stronger effect = lower value 1.02 | S. cerevisiae deletion strains, locus YKL068W, stronger effect = lower value 1.03 | S. cerevisiae deletion strains, locus YKL085W, strain MDH1 (second series), stronger effect = lower value 1.01 | S. cerevisiae deletion strains, locus YKL085W, strain MDH1, stronger effect = lower value 1.01 | S. cerevisiae deletion strains, locus YKL160W, strain elf1, stronger effect = lower value 1 | S. cerevisiae deletion strains, locus YKL190W, strain CNB1, stronger effect = lower value 1 | S. cerevisiae deletion strains, locus YKR001C, strain vps1, stronger effect = lower value 1.03 | S. cerevisiae deletion strains, locus YKR026C, strain gcn3, stronger effect = lower value 0.991 | S. cerevisiae deletion strains, locus YKR091W, strain srl3, stronger effect = lower value 0.987 | S. cerevisiae deletion strains, locus YLL001W, strain dnm1, stronger effect = lower value 0.986 | S. cerevisiae deletion strains, locus YLL026W, stronger effect = lower value 1 | S. cerevisiae deletion strains, locus YLL041C, strain sdh2, stronger effect = lower value 0.993 | S. cerevisiae deletion strains, locus YLR027C, strain aat2, stronger effect = lower value 0.991 | S. cerevisiae deletion strains, locus YLR039C, strain RIC1, stronger effect = lower value 1.01 | S. cerevisiae deletion strains, locus YLR058C, strain SHM2, stronger effect = lower value 1.01 | S. cerevisiae deletion strains, locus YLR102C, strain apc9, stronger effect = lower value 1.04 | S. cerevisiae deletion strains, locus YLR113W, strain HOG1, stronger effect = lower value 0.998 | S. cerevisiae deletion strains, locus YLR221C, strain rsa3, stronger effect = lower value 0.993 | S. cerevisiae deletion strains, locus YLR258W, strain gsy2, stronger effect = lower value 0.972 | S. cerevisiae deletion strains, locus YLR262C, strain YPT6 (second series), stronger effect = lower value 0.964 | S. cerevisiae deletion strains, locus YLR268W, strain sec22, stronger effect = lower value 1.03 | S. cerevisiae deletion strains, locus YLR320W, strain mms22, stronger effect = lower value 1 | S. cerevisiae deletion strains, locus YLR330W, strain CHS5, stronger effect = lower value 1.01 | S. cerevisiae deletion strains, locus YLR342W, strain FKS1, stronger effect = lower value 0.989 | S. cerevisiae deletion strains, locus YLR357W, strain rsc2, stronger effect = lower value 0.966 | S. cerevisiae deletion strains, locus YLR370C, strain arc18, stronger effect = lower value 0.997 | S. cerevisiae deletion strains, locus YLR371W, strain rom2, stronger effect = lower value 0.998 | S. cerevisiae deletion strains, locus YLR384C, strain iki3, stronger effect = lower value 0.996 | S. cerevisiae deletion strains, locus YLR418C, strain cdc73, stronger effect = lower value 1.03 | S. cerevisiae deletion strains, locus YML016C, strain PPZ1, stronger effect = lower value 1.02 | S. cerevisiae deletion strains, locus YML032C, strain rad52, stronger effect = lower value 1.01 | S. cerevisiae deletion strains, locus YML120C, strain ndi1, stronger effect = lower value 1.02 | S. cerevisiae deletion strains, locus YML124C, strain tub3, stronger effect = lower value 1.02 | S. cerevisiae deletion strains, locus YMR058W, strain fet3, stronger effect = lower value 0.987 | S. cerevisiae deletion strains, locus YMR078C, strain ctf18, stronger effect = lower value 1.03 | S. cerevisiae deletion strains, locus YMR125W, strain sto1, stronger effect = lower value 0.982 | S. cerevisiae deletion strains, locus YMR129W, stronger effect = lower value 1.01 | S. cerevisiae deletion strains, locus YMR205C, strain PFK2, stronger effect = lower value 0.988 | S. cerevisiae deletion strains, locus YMR223W, strain ubp8, stronger effect = lower value 1.02 | S. cerevisiae deletion strains, locus YMR231W, strain pep5, stronger effect = lower value 0.988 | S. cerevisiae deletion strains, locus YMR307W, strain GAS1, stronger effect = lower value 0.994 | S. cerevisiae deletion strains, locus YNL067W, strain RPL9B, stronger effect = lower value 1.01 | S. cerevisiae deletion strains, locus YNL071W, strain lat1, stronger effect = lower value 0.976 | S. cerevisiae deletion strains, locus YNL183C, strain NPR1, stronger effect = lower value 0.933 | S. cerevisiae deletion strains, locus YNL209W, strain ssb2, stronger effect = lower value 1 | S. cerevisiae deletion strains, locus YNL233W, strain BNI4, stronger effect = lower value 1.02 | S. cerevisiae deletion strains, locus YNL248C, strain rpa49, stronger effect = lower value 0.923 | S. cerevisiae deletion strains, locus YNL250W, strain rad50, stronger effect = lower value 1.04 | S. cerevisiae deletion strains, locus YNL271C, strain bni1, stronger effect = lower value 1.03 | S. cerevisiae deletion strains, locus YNL298W, strain CLA4, stronger effect = lower value 1.01 | S. cerevisiae deletion strains, locus YNL307C, strain MCK1, stronger effect = lower value 1.04 | S. cerevisiae deletion strains, locus YNL322C, strain KRE1 (second series), stronger effect = lower value 1 | S. cerevisiae deletion strains, locus YNL322C, strain KRE1, stronger effect = lower value 1.01 | S. cerevisiae deletion strains, locus YNR049C, strain mso1, stronger effect = lower value 0.969 | S. cerevisiae deletion strains, locus YNR052C, strain pop2, stronger effect = lower value 1.02 | S. cerevisiae deletion strains, locus YOL012C, strain htz1 0.756 | S. cerevisiae deletion strains, locus YOL147C, strain pex11, stronger effect = lower value 1.03 | S. cerevisiae deletion strains, locus YOR001W, strain rrp6, stronger effect = lower value 0.97 | S. cerevisiae deletion strains, locus YOR061W, strain CKA2, stronger effect = lower value 1.01 | S. cerevisiae deletion strains, locus YOR069W, strain VPS5, stronger effect = lower value 1.01 | S. cerevisiae deletion strains, locus YOR070C, strain gyp1, stronger effect = lower value 1 | S. cerevisiae deletion strains, locus YOR080W, strain dia2, stronger effect = lower value 0.99 | S. cerevisiae deletion strains, locus YOR083W, strain WHI5, stronger effect = lower value 0.987 | S. cerevisiae deletion strains, locus YOR106W, strain vam3, stronger effect = lower value 0.959 | S. cerevisiae deletion strains, locus YOR136W, strain idh2, stronger effect = lower value 1.03 | S. cerevisiae deletion strains, locus YOR144C, strain elg1, stronger effect = lower value 1.02 | S. cerevisiae deletion strains, locus YOR184W, strain ser1, stronger effect = lower value 1.02 | S. cerevisiae deletion strains, locus YOR231W, strain MKK1, stronger effect = lower value 0.954 | S. cerevisiae deletion strains, locus YOR265W, strain rbl2, stronger effect = lower value 0.996 | S. cerevisiae deletion strains, locus YOR270C, strain vph1, stronger effect = lower value 0.803 | S. cerevisiae deletion strains, locus YOR290C, strain snf2, stronger effect = lower value 1 | S. cerevisiae deletion strains, locus YOR316C, strain cot1, stronger effect = lower value 1.02 | S. cerevisiae deletion strains, locus YPL051W, strain arl3, stronger effect = lower value 1.01 | S. cerevisiae deletion strains, locus YPL078C, strain atp4, stronger effect = lower value 0.994 | S. cerevisiae deletion strains, locus YPL106C, strain sse1, stronger effect = lower value 0.943 | S. cerevisiae deletion strains, locus YPL240C, strain hsp82, stronger effect = lower value 1.01 | S. cerevisiae deletion strains, locus YPL256C, strain CLN2, stronger effect = lower value 1.01 | S. cerevisiae deletion strains, locus YPR119W, strain clb2, stronger effect = lower value 1.02 | S. cerevisiae deletion strains, locus YPR141C, strain kar3, stronger effect = lower value 1.02 | S. cerevisiae deletion strains, locus YPR163C, strain tif3, stronger effect = lower value 1.03 | S. cerevisiae deletion strains, locus YPR167C, strain met16, stronger effect = lower value 1.02 | S. cerevisiae deletion strains, strain wtn01, stronger effect = lower value 1.01 | S. cerevisiae strains, strain wild type, stronger effect = lower value 1.01
